Assay results: PubChem BioAssay (NCATS)
Inconclusive results are not listed. Active and inactive are the calls of the source. Unless noted, calls follow the shape of the full dose curve.

Assays:
[1] = biological target: Glucocorticoid receptor (Homo sapiens) (UniProt P04150); experiment: qHTS assay for small molecule agonists of glucocorticoid receptor signaling (AID 588532; active = well fitted curve in the direction sought with a large enough effect in the signal ratio, with a control signal flat; the % refers to the signal ratio;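 also: 100% = dexamethasone at 0.1 µM and 0% = DMSO only wells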); conditions: HeLa MMTV-bla, beta-lactamase ratio, agonist, 18 h; activation: stronger effect = higher value, percent of dexamethasone control, DMSO zero
In short: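 Using MMTV-bla HeLa cells in medium with 1% stripped FBS and 25 mM HEPES, compounds were titrated and incubated overnight-length (18 h). Beta-lactamase cleavage of CCF4 was quantified by dual-emission fluorescence.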

[2] = biological target: Peroxisome proliferator-activated receptor delta (Homo sapiens) (UniProt Q03181); experiment: qHTS assay for small molecule agonists of peroxisome proliferator-activated receptor delta signaling (AID 588534);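 also: 0% = DMSO basal wells and 100% = positive control agonist at 10 µM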
In short: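 Agonist-mode qHTS; reporter cells, 5 hrs 37 C pre-incubation; compound titration, 18 hrs 37 C; CCF4 dye, 2 hrs RT; fluorescence read. EC50/efficacy via Hill fit.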

[3] = qHTS assay for environmental chemicals that activate the Aryl hydrocarbon Receptor (AhR) signaling pathway (AID 651777; active = well fitted curve in the direction sought with a large enough effect; an effect the other way counts as inactive or inconclusive; also: % of control where 0% means no effect; nearly all actives have a fitted effect of over 15% in size); conditions: 1A2-DRE human hepatoma cells, luciferase, 24 h; activation: stronger effect = higher value
In short: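 Luminescence read-out: One-Glo added for 30 min at RT after 24 hr compound treatment (37 C, 5% CO2) of human hepatoma cells expressing a DRE/CYP1A2 promoter–luciferase reporter; increased signal indicates AhR activation.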

[4] = biological target: Peroxisome proliferator-activated receptor alpha (Homo sapiens) (UniProt Q07869); experiment: qHTS assay for small molecule agonists of the peroxisome proliferator-activated receptor alpha (PPARalpha) signaling pathway (AID 651778; active = well fitted curve in the direction sought with a large enough effect; an effect the other way counts as inactive or inconclusive; also: % of control where 0% means no effect); conditions: PathHunter PPARalpha complementation, chemiluminescence, 6 h; max response: stronger effect = higher value
In short: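 Chemiluminescence from complemented enzyme reported PPARalpha activation in cells after 6 hr of compound treatment at 37 C. The detection reagent was incubated for 60 min at room temperature, and compounds were scored as agonists.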

[5] = qHTS assay for small molecule agonists of the antioxidant response element (ARE) signaling pathway measured by Nrf2-dependant transcriptional activity (AID 720636; active = well fitted curve in the direction sought with a large enough effect in the repeat runs; an effect the other way counts as inactive or inconclusive; also: potency is read from the fitted curve at half-maximal effect;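 as to activation: HepG2 cells with an ARE-driven luciferase reporter; % of control where 0% means no effect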)
In short: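 HepG2 ARE-luc reporter line, 1% dialyzed FBS; 6 hr attachment at 37 C, compound pinned in, 16 hr at 37 C/5% CO2; ONE-Glo, 30 min RT, luminescence read.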

[6] = qHTS assay for small molecule agonists of the antioxidant response element (ARE) signaling pathway measured by Nrf2-dependant transcriptional activity - cell viability counter screen (AID 720653; active = well fitted curve in the direction sought with a large enough effect in the repeat runs; an effect the other way counts as inactive or inconclusive; also: potency is read from the fitted curve at half-maximal effect; as to max response: % is scaled to controls: 0 for no effect and ±100 for the full control effect); conditions: ARE-bla HepG2 viability, CellTiter-Glo ATP luminescence, 16 h; max response: stronger effect = lower value
In short: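 Cytotoxicity counter screen: intracellular ATP quantified by CellTiter-Glo luminescence in the same ARE-bla HepG2 plates, after 16 h compound exposure and a 2 h beta-lactamase substrate step.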

[7] = qHTS assay for cell viability of HEK293 cells (AID 743288; active = well fitted curve in the direction sought with a large enough effect; an effect the other way counts as inactive or inconclusive; also: nearly all actives have a fitted effect of over 50% in size; also: potency is read from the fitted curve at half-maximal effect; as to max response: % is scaled to controls: 0 for no effect and ±100 for the full control effect); conditions: ATP luminescence (CellTiter-Glo), 18 h; max response: stronger effect = lower value
In short: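 Quantitative high-throughput screen: compounds were pinned onto parental HEK293 cells (2,000 per well) after a minimum 5 h settling at 37 C, incubated 18 h at 37 C, and intracellular ATP measured by luciferase luminescence.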

[8] = qHTS assay for cell viability of the p53RE-bla HCT-116 cell line (AID 743292; active = well fitted curve in the direction sought with a large enough effect; an effect the other way counts as inactive or inconclusive; also: % is scaled to controls: 0 for no effect and ±100 for the full control effect; nearly all actives have a fitted effect of over 55% in size)
In short: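 Luminescent ATP quantitation (CellTiter-Glo) served as the viability read-out; reagent was added after 16 h compound exposure at 37 C and read after 30 min at room temperature. Cells: p53RE-bla HCT-116, 4,000 per well.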

[9] = biological target: Nuclear receptor subfamily 1 group I member 2 (Rattus norvegicus) (UniProt Q9R1A7); experiment: qHTS assay for small molecule activators of the rat pregnane X receptor (rPXR) signaling pathway (AID 651751; call rule not given here; also: 0% is about no effect); conditions: rPXR reporter cells, luciferase (One-Glo), 24 h
[10] = biological target: Glucocorticoid receptor (Homo sapiens) (UniProt P04150); experiment: qHTS assay for small molecule antagonists of glucocorticoid receptor signaling (AID 588533; active = well fitted inhibition curve with a large enough effect in the signal ratio, with a control signal flat, not every such curve was filed as active; the % refers to the signal ratio;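 also: cells stimulated with 2 nM dexamethasone as agonist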; also: potency is read from the fitted curve at half-maximal effect)
In short: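 Antagonist-mode qHTS: compound titrations added to GRE-bla HeLa cells, then dexamethasone 2 nM final; 18 h, 37 C. CCF4 FRET fluorescence normalized to dexamethasone and DMSO; IC50 from Hill fit.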

[11] = qHTS assay for small molecule antagonists of peroxisome proliferator-activated receptor delta signaling (AID 588535); conditions: HEK293T PPARd-UAS-bla, beta-lactamase FRET ratio, 18 h; 460 nm channel;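 also: cells co-treated with a PPAR-delta agonist as stimulator during compound exposure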
In short: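 Titrations were run on PPAR-delta-UAS-bla HEK293T cells in charcoal/dextran-stripped serum, incubated 18 h at 37 C. CCF4 fluorescence (460/530 nm) after 2 h RT; Hill equation yields IC50 and maximal response.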

[12] = biological target: Vitamin D3 receptor (Homo sapiens) (UniProt P11473); experiment: qHTS assay for small molecule antagonists of vitamin D receptor signaling (AID 588541); also: potency is read from the fitted curve at half-maximal effect
In short: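 Antagonist-mode beta-lactamase reporter assay: HEK293T VDR-UAS-bla cells were exposed to titrated compound alongside 1-alpha,25-dihydroxyvitamin D3 at 3 nM final for 16 h. Values were normalized to the 50 nM agonist control and DMSO basal, with IC50 and efficacy from Hill equation fits.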

[13] = biological target: Vitamin D3 receptor (Homo sapiens) (UniProt P11473); experiment: qHTS assay for small molecule agonists of vitamin D receptor signaling (AID 588543);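 also: 0% = DMSO basal and 100% = reference agonist control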
In short: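 qHTS in agonist mode: compound titrations stimulate a VDR-driven β-lactamase reporter in HEK293T cells over 16 h at 37 °C. Response normalized to 50 nM 1α,25-dihydroxyvitamin D3 = 100%, DMSO = 0%; Hill fitting gives EC50 and maximal response.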

[14] = biological target: Retinoic acid receptor RXR-alpha (Homo sapiens) (UniProt P19793); experiment: qHTS assay for small molecule agonists of retinoid X receptor alpha signaling (AID 588544);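 also: 0% = DMSO basal wells and 100% = reference agonist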
[15] = biological target: Thyroid hormone receptor beta (Homo sapiens) (UniProt P10828); experiment: qHTS assay for small molecule agonists of thyroid hormone receptor beta signaling (AID 588545);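 also: 0% = DMSO only and 100% = 10 nM T3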
In short: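 Efficacy and EC50 values derive from Hill fits of qHTS titration data, normalized to 10 nM T3 and DMSO-only wells. HEK 293 reporter cells were stimulated for 18 hrs at 37 C, with beta-lactamase activity measured by CCF4 fluorescence.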

[16] = qHTS assay for small molecule antagonists of retinoid X receptor alpha signaling (AID 588546; active = well fitted inhibition curve with a large enough effect in the signal ratio, with a control signal flat, not every such curve was filed as active; the % refers to the signal ratio;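 also: cells stimulated with 9-cis-retinoic acid as agonist; % is scaled to controls: 0 for no effect and ±100 for the full control effect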); conditions: HEK293T RXRa-UAS-bla, beta-lactamase ratio, antagonist mode; measured here: W530 green channel, cytotoxicity proxy
In short: (§1)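 Beta-lactamase reporter inhibition, read as CCF4 fluorescence ratio (ex 405, em 460/530 nm) after 2 h at RT. HEK293T UAS-bla cells, 2500/well, were stimulated with 9-cis-RA at 500 or 100 nM final alongside test compound for 18 h at 37 C.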

[17] = biological target: Retinoic acid receptor RXR-alpha (Homo sapiens) (UniProt P19793); experiment: as above; conditions: HEK293T RXRa-UAS-bla, beta-lactamase ratio, antagonist mode
In short: as §1

[18] = biological target: Thyroid hormone receptor beta (Homo sapiens) (UniProt P10828); experiment: qHTS assay for small molecule antagonists of thyroid hormone receptor beta signaling (AID 588547; active = well fitted inhibition curve with a large enough effect in the signal ratio, with a control signal flat, not every such curve was filed as active; the % refers to the signal ratio;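 also: cells stimulated with 0.4 nM T3 agonist during compound exposure; series mostly up to about 77 µM; % is scaled to controls: 0 for no effect and ±100 for the full control effect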); conditions: TR-UAS-bla HEK293, beta-lactamase ratio, antagonist mode, 18 h
In short: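 Inhibition of T3-driven (0.4nM final) beta-lactamase reporter activity was measured over 0.59 nM to 92 uM compound after 18 h at 37 C. The cells were GripTite HEK293 TR-UAS-bla in charcoal/dextran-stripped serum, with CCF4 ratio read-out and IC50 from Hill fits.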

[19] = qHTS assay for small molecule activators of the p53 signaling pathway (AID 651743; active = well fitted activation curve with a large enough effect in the signal ratio, not every such curve was filed as active; the % refers to the signal ratio; also: series mostly up to about 92 µM; % of control where 0% means no effect); conditions: HCT-116 p53RE-bla, beta-lactamase FRET ratio, 16 h; activation: stronger effect = higher value
In short: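 After 16 hours compound treatment at 37 C, HCT-116 cells stably expressing p53RE-driven beta-lactamase were loaded with LiveBLAzer B/G FRET substrate for 2 hours at room temperature. Fluorescence intensity served as the p53 activation read-out.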

[20] = qHTS assay for small molecule activators of the nuclear factor-kappa B (NF-kB) signaling pathway (AID 651749; active = well fitted activation curve with a large enough effect in the signal ratio; the % refers to the signal ratio; also: series mostly up to about 77 µM; % of control where 0% means no effect); conditions: NF-kB-bla ME-180 cells, beta-lactamase FRET ratio, 16 h; activation: stronger effect = higher value
In short: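 Activation measured after 16 hr compound treatment at 37C, 5% CO2, of 2,000 ME-180 cells/well stably expressing an NF-kB response element–driven beta-lactamase reporter, via FRET-disruption fluorescence.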

Sequence of Nuclear receptor subfamily 1 group I member 2 (Rattus norvegicus) (Q9R1A7 whole entry, looked up): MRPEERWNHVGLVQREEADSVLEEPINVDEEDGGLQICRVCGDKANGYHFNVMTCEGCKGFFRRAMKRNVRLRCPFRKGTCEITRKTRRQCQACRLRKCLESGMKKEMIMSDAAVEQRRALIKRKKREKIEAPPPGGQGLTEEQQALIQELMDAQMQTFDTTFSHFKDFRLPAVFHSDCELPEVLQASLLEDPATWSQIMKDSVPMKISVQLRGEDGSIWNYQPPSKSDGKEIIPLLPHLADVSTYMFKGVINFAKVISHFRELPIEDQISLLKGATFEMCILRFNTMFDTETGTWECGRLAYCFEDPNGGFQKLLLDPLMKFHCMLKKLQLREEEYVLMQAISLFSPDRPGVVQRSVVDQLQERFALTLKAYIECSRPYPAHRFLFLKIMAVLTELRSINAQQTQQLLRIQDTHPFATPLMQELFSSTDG
Sequence of Vitamin D3 receptor (Homo sapiens) (P11473 whole entry, looked up): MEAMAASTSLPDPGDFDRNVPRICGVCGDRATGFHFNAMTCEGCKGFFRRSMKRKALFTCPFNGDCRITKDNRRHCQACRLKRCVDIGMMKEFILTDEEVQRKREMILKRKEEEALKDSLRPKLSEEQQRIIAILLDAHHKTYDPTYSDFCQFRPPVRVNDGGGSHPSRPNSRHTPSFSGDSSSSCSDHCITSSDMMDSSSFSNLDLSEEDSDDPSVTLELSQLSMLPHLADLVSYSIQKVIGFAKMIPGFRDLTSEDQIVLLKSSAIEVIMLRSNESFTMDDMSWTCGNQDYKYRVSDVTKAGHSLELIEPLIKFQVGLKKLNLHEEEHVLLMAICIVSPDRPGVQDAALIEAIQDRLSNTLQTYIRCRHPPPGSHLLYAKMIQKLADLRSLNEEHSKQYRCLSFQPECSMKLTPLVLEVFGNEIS
Sequence of Thyroid hormone receptor beta (Homo sapiens) (P10828 whole entry, looked up): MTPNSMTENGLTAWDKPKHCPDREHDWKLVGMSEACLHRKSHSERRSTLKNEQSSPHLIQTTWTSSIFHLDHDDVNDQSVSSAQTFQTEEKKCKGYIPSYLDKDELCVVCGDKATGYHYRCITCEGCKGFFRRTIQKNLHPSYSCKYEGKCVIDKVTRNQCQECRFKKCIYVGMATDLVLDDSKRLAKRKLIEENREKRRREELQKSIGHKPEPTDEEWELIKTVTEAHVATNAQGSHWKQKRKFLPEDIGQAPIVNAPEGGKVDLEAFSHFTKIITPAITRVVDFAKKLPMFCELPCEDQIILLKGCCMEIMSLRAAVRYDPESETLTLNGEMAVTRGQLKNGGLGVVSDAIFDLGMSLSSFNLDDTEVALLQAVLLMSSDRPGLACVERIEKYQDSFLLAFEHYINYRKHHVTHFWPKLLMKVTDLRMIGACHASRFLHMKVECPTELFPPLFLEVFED
Sequence of Peroxisome proliferator-activated receptor delta (Homo sapiens) (Q03181 whole entry, looked up): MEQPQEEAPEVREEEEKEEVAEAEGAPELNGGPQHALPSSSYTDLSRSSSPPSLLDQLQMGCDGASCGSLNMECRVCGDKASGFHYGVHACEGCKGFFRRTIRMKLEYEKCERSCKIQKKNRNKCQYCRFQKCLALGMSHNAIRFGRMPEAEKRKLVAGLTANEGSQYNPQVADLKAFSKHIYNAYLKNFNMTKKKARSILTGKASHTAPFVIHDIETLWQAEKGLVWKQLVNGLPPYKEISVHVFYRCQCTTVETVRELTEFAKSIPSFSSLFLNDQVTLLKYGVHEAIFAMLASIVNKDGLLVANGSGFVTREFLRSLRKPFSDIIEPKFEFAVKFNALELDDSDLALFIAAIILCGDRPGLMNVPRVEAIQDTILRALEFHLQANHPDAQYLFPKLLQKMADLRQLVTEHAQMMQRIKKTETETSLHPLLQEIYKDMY
Sequence of Glucocorticoid receptor (Homo sapiens) (P04150 whole entry, looked up): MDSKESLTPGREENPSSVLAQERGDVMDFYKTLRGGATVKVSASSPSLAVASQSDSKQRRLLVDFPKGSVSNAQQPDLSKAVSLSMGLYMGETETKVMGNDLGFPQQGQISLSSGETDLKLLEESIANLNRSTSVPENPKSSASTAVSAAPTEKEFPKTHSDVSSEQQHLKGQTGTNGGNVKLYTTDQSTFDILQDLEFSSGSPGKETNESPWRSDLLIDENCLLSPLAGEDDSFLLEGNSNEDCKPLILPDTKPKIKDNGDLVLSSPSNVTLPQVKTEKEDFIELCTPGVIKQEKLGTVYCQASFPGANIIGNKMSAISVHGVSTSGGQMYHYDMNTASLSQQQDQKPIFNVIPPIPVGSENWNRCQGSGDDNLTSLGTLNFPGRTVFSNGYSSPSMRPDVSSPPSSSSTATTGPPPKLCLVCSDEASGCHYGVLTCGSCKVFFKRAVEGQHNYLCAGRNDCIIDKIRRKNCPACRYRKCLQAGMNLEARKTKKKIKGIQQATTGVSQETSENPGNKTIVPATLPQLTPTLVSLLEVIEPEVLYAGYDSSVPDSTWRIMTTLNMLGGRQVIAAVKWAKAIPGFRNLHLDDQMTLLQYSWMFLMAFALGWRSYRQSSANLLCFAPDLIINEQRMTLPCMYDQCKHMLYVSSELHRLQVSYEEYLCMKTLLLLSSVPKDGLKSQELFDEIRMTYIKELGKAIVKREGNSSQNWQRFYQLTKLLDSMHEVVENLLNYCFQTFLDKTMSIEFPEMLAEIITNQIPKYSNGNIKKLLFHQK
Sequence of Retinoic acid receptor RXR-alpha (Homo sapiens) (P19793 whole entry, looked up): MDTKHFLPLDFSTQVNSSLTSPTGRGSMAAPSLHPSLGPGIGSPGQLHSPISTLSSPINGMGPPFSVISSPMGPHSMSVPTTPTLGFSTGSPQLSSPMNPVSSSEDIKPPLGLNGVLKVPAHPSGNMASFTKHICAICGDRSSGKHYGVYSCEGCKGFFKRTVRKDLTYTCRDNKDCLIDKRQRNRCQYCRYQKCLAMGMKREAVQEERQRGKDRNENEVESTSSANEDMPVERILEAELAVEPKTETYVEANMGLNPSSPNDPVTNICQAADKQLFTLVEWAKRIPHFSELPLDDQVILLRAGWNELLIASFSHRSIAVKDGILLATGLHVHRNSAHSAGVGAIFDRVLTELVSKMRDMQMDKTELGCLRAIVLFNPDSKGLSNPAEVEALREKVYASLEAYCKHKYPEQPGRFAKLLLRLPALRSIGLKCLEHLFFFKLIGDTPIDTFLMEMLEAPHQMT
Sequence of Peroxisome proliferator-activated receptor alpha (Homo sapiens) (Q07869 whole entry, looked up): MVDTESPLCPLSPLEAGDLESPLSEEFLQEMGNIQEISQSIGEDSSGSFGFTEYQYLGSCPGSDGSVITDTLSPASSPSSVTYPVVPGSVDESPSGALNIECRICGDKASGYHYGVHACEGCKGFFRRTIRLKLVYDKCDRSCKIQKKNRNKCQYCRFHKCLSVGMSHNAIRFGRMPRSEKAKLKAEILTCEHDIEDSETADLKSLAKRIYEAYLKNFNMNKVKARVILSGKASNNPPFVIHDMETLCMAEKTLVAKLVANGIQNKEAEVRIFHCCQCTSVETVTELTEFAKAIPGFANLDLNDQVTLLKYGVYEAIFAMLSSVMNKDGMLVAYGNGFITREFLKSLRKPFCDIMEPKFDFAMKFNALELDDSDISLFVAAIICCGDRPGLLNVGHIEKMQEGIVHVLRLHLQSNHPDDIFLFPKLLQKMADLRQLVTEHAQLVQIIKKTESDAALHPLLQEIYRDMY

O=[N+]([O-])c1ccc(Cl)c([N+](=O)[O-])c1
inactive: activation [1] 0.437% | outcome [2] | activation [3] -11.5% | max response [4] -3.79% | Potency [5] | Potency [8] | max response [9] -13.5%
active: Potency [6] 44.7 µM | Potency [7] 50.1 µM

CC(C)C1(C)N=C(c2ncccc2C(=O)O)NC1=O (configuration not stated)
7.61%: max response [11]
inactive: activation [1] 0.632% | Potency [10] | outcome [2] | Potency [12] | outcome [13] | Potency [14] | Potency [15] | max response [17] -0.742% | activity change % (negative = inhibition) [18] 2.89% | activation [19] -4.94% | activation [3] -1.56% | max response [4] -1.4% | Potency [5] | max response [6] -6.07% | max response [7] 8% | Potency [8] | max response [9] -3.34%
-22%: max response [16]

CCCCC(O)(Cn1cncn1)c1ccc(Cl)cc1Cl (configuration not stated)
-34%: max response [11]
inactive: Potency [10] | outcome [13] | max response [17] -17.2% | activation [19] -5.41% | activation [20] 0.388% | max response [4] 9.57% | Potency [5] | max response [6] -0.171% | max response [7] -16.7% | Potency [8]
-3.36%: max response [16]

Nc1c(Cl)c(F)nc(OCC(=O)O)c1Cl
-12.1%: max response [16]
inactive: activation [1] -4.31% | Potency [10] | Potency [12] | outcome [13] | Potency [14] | max response [17] -9.36% | activity change % (negative = inhibition) [18] 11.1% | activation [19] 0.955% | activation [20] 0.422% | activation [3] 1.14% | max response [4] 0.318% | Potency [5] | max response [7] 4.54% | Potency [8] | max response [9] -2.68%

COP(=O)(OC)OC(Br)C(Cl)(Cl)Br (configuration not stated)
inactive: activation [1] -8% | outcome [2] | outcome [13] | Potency [15] | activity change % (negative = inhibition) [18] -62.2% | max response [4] -1.63% | max response [6] -24% | Potency [8]
-79.2%: max response [11]
active: Potency [12] 44.7 µM | Potency [5] 68.6 µM

CCSC(=O)N(CC)C1CCCCC1
inactive: Potency [10] | outcome [2] | Potency [12] | outcome [13] | Potency [14] | Potency [15] | max response [17] 16.6% | activation [20] 1.91% | max response [4] -3.86% | Potency [5] | max response [6] 13.6% | max response [7] 10.3% | max response [9] -10.9%
12.6%: max response [16]

O=[N+]([O-])Nc1nccn1Cc1ccc(Cl)nc1
-3.06%: max response [16]
19.2%: max response [11]
inactive: activation [1] 0.289% | Potency [10] | outcome [2] | Potency [12] | Potency [14] | Potency [15] | max response [17] 5.37% | activity change % (negative = inhibition) [18] -3.59% | activation [19] -1.74% | activation [20] -1.97% | max response [4] -0.0433% | Potency [5] | max response [6] -10.2% | max response [7] -8% | max response [9] -4.49%

CC(C)=CC1[C@H](C(=O)OCc2cccc(Oc3ccccc3)c2)C1(C)C (some centres not stated)
26%: max response [11]
inactive: Potency [10] | outcome [2] | Potency [12] | outcome [13] | Potency [14] | Potency [15] | max response [17] 3.36% | activity change % (negative = inhibition) [18] 2.1% | activation [19] -1.37% | activation [3] -0.0338% | max response [4] -1.72% | Potency [5] | max response [6] -3.94% | max response [7] -10.6% | Potency [8]
-13.6%: max response [16]

CNC(=O)O/N=C/C(C)(C)S(C)(=O)=O
-10.7%: max response [16]
inactive: Potency [10] | Potency [14] | Potency [15] | activation [19] -2.46% | activation [3] -0.939% | max response [4] -0.004% | Potency [5] | max response [6] 1.38% | max response [7] 0.485% | Potency [8] | max response [9] 1.26%

CC(C)Oc1cc(-n2nc(C(C)(C)C)oc2=O)c(Cl)cc1Cl
22.7%: max response [11]
inactive: activation [1] 12% | Potency [10] | outcome [2] | Potency [12] | Potency [15] | activity change % (negative = inhibition) [18] -6.22% | activation [19] 0.204% | activation [20] 1.16% | activation [3] 0.842% | max response [4] 0.863% | Potency [5] | max response [6] -16% | max response [7] -26.7% | Potency [8]

CCOC(=O)C(Cl)Cc1cc(-n2nc(C)n(C(F)F)c2=O)c(F)cc1Cl (configuration not stated)
13.3%: max response [16]
inactive: activation [1] -0.667% | Potency [10] | outcome [2] | Potency [12] | outcome [13] | Potency [14] | Potency [15] | max response [17] -48.3% | activity change % (negative = inhibition) [18] 18.6% | activation [19] 1.44% | activation [20] -0.796% | activation [3] 1.53% | max response [4] 11% | Potency [5] | max response [6] -4.81% | max response [7] -19.9% | Potency [8] | max response [9] -2.22%
64.4%: max response [11]

CC(C)(C)C(O)/C(=C\c1ccc(Cl)cc1Cl)n1cncn1 (configuration not stated)
inactive: outcome [2] | Potency [12] | Potency [15] | activity change % (negative = inhibition) [18] -35.6% | activation [3] 6.02% | max response [4] 1.97% | Potency [5] | max response [6] -10.7% | max response [7] -6.74%
active: Potency [10] 35.5 µM
